Screens deposited in PubChem by several laboratories.
Arbovirus anti = arbovirus infection inhibition. arbovirus infection cell-based antiviral screen. inhibition, % at 10 µM. 0.37% of 200,000 active. AID 1251; in the data active means inhibition above about 30%
Lmaj promast = reduces viability of Leishmania major promastigotes. resazurin fluorescence viability. inhibition, % at 10 µM. 9% of 200,000 active. AID 1063; in the data active means inhibition above about 50%;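 further: promastigotes grown with compound for 44 hours at 28 °C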
WT yeast gro inh = growth inhibition of WT yeast, mitochondrial fusion screen. mitochondrial fusion phenotypic screen, WT strain. 2.1% of 190,000 active. inhibition, % at 10 µM; in the data active means inhibition above about 58%; tested in S. cerevisiae
CHOP inh = blocks CHOP induction under ER stress; CHO-K1 CHOP-promoter luciferase, tunicamycin-induced, 15-18 h; inhibition, % at 10 µM; 3.8% of 220,000 active;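 active means compounds that reduced the stress-induced luciferase reporter signal by more than about 70% of percent inhibition, limit read from the data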;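 further: 0% = tunicamycin plus vehicle and 100% = wells without tunicamycin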
* = called active by the depositor. Most compounds without a hit are left out; they make up all but 12% or so of the library.

How did O=C(N/N=C/c1ccncc1)C1C2CCCCCCC21 (configuration not stated) do in these assays?
Arbovirus anti: -1; Lmaj promast: 16; WT yeast gro inh: -7; CHOP inh: -17

Results for Cc1cc(NC(=S)Nc2ccc(C)c(Cl)c2)n[nH]1 ?
Arbovirus anti: 10; Lmaj promast: 28; WT yeast gro inh: 75*; CHOP inh: 3

Results for O=C(Cc1ccc(Cl)cc1)Nc1ccc(CN2CCCCC2)cc1 ?
CHOP inh: 2

How did Cc1cccc2cc(C(c3nnnn3CC3CCCO3)N3CCc4ccccc4C3)c(=O)[nH]c12 (configuration not stated) do in these assays?
Arbovirus anti: -1; Lmaj promast: 27; WT yeast gro inh: 8; CHOP inh: -28

How did O=C(CSc1nc2ccc(Cl)cc2[nH]1)Nc1ccc2c(c1)CCC2 do in these assays?
Arbovirus anti: 9; Lmaj promast: -2; WT yeast gro inh: 36; CHOP inh: 71*

Results for COc1cc(OC)cc(C(=O)NCCC(=O)NCCc2ccc(OC)c(OC)c2)c1 ?
Arbovirus anti: -2; Lmaj promast: 57*; WT yeast gro inh: -13; CHOP inh: 5

How did CCN(CC)C(=N)N1c2ccccc2CCC1C (configuration not stated) do in these assays?
Arbovirus anti: 17; Lmaj promast: -2; WT yeast gro inh: 7; CHOP inh: 15

What do the screens show for `CCc1ccc(Nc2nnc(SCn3nnc4ccccc4c3=O)s2)cc1`?
Arbovirus anti: 10; Lmaj promast: -9; WT yeast gro inh: 14; CHOP inh: 82*

How did COC(=O)c1cc(OC)c(OC)cc1NC(=S)N1CCCC1 do in these assays?
Arbovirus anti: -4; Lmaj promast: 88*; WT yeast gro inh: -6; CHOP inh: 0

How did CN1C2CC(OC(=O)[C@H](CO)c3ccccc3)CC1C1OC12 (some centres not stated) do in these assays?
CHOP inh: 24

What do the screens show for `N#CC1=CN(Cc2ccccc2)C=C(/C=N/Nc2ccccc2)C1`?
Arbovirus anti: -29; Lmaj promast: 98*; WT yeast gro inh: 19; CHOP inh: 10

Results for Cc1cc(C)n2nnnc2n1 ?
CHOP inh: 19

Results for O=C(O/N=C1\C(=O)N(c2ccccc2)c2ccccc21)C1CC1 ?
Arbovirus anti: -1; Lmaj promast: -7; WT yeast gro inh: -21; CHOP inh: 73*

Results for Cc1ccc(/C(O)=C/c2nc3cc(C)ccc3oc2=O)cc1 ?
CHOP inh: 6

How did CC(C)C(=O)c1cc2c(cc1NC(=O)c1ccccc1)OCCO2 do in these assays?
Arbovirus anti: -2; Lmaj promast: 57*; WT yeast gro inh: -4; CHOP inh: -5

How did Cc1cccc(C(=O)n2cnnc2N)c1 do in these assays?
Arbovirus anti: -3; Lmaj promast: -3; WT yeast gro inh: 4; CHOP inh: 22

What do the screens show for `CC(=O)c1cccc(N=c2scc(-c3ccc(S(=O)(=O)N4CCOCC4)cc3)n2CCO)c1`?
Arbovirus anti: 8; Lmaj promast: 95*; WT yeast gro inh: -3; CHOP inh: 54

What do the screens show for `CCn1cc(C(=O)O)c(=O)c2cnc(N3CCN(C(=S)Nc4ccccc4C(F)(F)F)CC3)nc21`?
CHOP inh: 5

How did O=C1N(Cc2cccc(Cl)c2)C[C@@H]2C[C@@H](c3cccc4ncccc34)N3CCC[C@@]123 do in these assays?
Arbovirus anti: -14; Lmaj promast: 100*; WT yeast gro inh: 9; CHOP inh: 21

Results for COc1ccc(N(C(C)C(=O)N/N=C/c2cccnc2)S(C)(=O)=O)cc1 (configuration not stated) ?
Arbovirus anti: 6; Lmaj promast: 2; WT yeast gro inh: 4; CHOP inh: 3

Results for O=C1N(Cc2cccnc2)C[C@@H]2C[C@@H](c3ccccc3C#Cc3ccccc3)N3CCC[C@@]123 ?
Arbovirus anti: 6; Lmaj promast: 6; WT yeast gro inh: 15; CHOP inh: 25

What do the screens show for `N#C/C(=C(/O)CO/N=C/c1ccccc1Cl)c1nc2ccccc2[nH]1`?
CHOP inh: -14

What do the screens show for `S=C(Nc1ccccc1Cl)N(Cc1cccnc1)Cc1ccco1`?
Arbovirus anti: 13; Lmaj promast: 95*; WT yeast gro inh: 11; CHOP inh: 9

How did CC(C)n1c(Oc2ccc(F)cc2)nc2c1c(=O)n(C)c(=O)n2C do in these assays?
Arbovirus anti: 8; Lmaj promast: 1; WT yeast gro inh: 4; CHOP inh: 19
